Most compounds without a hit are left out; they make up all but 3.5% or so of the library.
GPR151 activ: activators of human GPR151; activation, % at 11.2 µM; PathHunter beta-arrestin GPR151 cells, luminescence; actives 1% (n = 650,000); in the data active = activation above about 4.9%;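 note: 0% = median of compound wells and 100% = cells with positive control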
Target sequence (Q8TDV0 whole entry, looked up): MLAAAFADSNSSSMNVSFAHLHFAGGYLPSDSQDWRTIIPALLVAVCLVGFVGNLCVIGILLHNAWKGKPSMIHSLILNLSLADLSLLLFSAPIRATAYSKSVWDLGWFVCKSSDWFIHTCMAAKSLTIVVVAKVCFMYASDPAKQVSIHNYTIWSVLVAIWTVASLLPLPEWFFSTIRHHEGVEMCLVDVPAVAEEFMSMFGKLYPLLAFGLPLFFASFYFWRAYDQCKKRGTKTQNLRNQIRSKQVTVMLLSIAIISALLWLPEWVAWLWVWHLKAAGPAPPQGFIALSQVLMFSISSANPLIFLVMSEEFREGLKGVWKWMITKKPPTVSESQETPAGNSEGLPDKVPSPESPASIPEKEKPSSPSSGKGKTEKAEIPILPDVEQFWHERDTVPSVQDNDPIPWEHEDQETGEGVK
TEAD-YAP block: TEAD-YAP interaction inhibition; HEK-TIYL cells, TEAD-Gal4/YAP UAS-luciferase luminescence; inhibition, % at 9.12 µM; actives 1.4% (n = 640,000); in the data active = inhibition above about 32%;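 note: 0% = median of test compound wells and 100% = reference inhibitor wells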
MITF inh: blocks human microphthalmia-associated transcription factor. O75030. AlphaScreen MITF homodimerization, bead proximity signal. inhibition, % at 2.6 µM. actives 0.91% (n = 650,000). AID 1259374; in the data active = inhibition above about 50%;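 note: 0% = vehicle wells with protein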
FBW7 activator: human FBW7 E3 ligase activation, primary screen. Q969H0. AlphaScreen FBW7–phospho-cyclin E peptide binding, activator screen. normalized activity (activation), % at 26.1 µM. actives 0.13% (n = 650,000). AID 1259310; in the data active = normalized activity above about 1.9%;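 note: purified mutant Fbw7 with reduced substrate affinity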
Active calls of the source: *; . = not tested or not shown; ! = a repeat was not active.

SMILES	GPR151 activ	TEAD-YAP block	MITF inh	FBW7 activator
COc1cccc(CC(=O)Nc2ccc3nc(N4CCOCC4)cc(C)c3c2)c1	1	-4	-4	0
Cc1ccc(/C=C2\SC(=S)N(CCCC(=O)Nc3cccnc3)C2=O)cc1	1	34*	-2	0
C=CC(C)(O)C(=O)OCC(C)C (stereo unspecified)	-1	12	10	0
CCOC(=O)c1c(NC(=O)CSc2nnc(-c3ccco3)o2)sc(C(C)=O)c1C	0	-6	0	0
c1ccc2c(c1)OCC(c1nc3ncc(-c4ccncc4)cc3[nH]1)O2 (stereo unspecified)	0	3	9	0
OCCn1c(Cc2ccccc2)nc2ccccc21	-11	98*	4	0
CN(C)c1ccc(/C=C(/C#N)c2ccc(C#N)cc2)cc1	4	-60	7	1
CCNc1cc(N2CCN(C(=O)c3ccc(CC)cc3)CC2)ccc1[N+](=O)[O-]	2	8	7	0
CCOC(=O)C1=C(CC)OC(N)=C(C#N)C1c1ccc(F)c(Br)c1 (stereo unspecified)	0	10	-8	0
CCCNc1nc(-c2ccc(OC)nc2)nc2c1ncn2-c1ccccc1	0	33*	7	0
O=C(NCc1cccnc1)/C(=C\c1cccc(Oc2ccccc2)c1)S(=O)(=O)c1ccccc1	-3	82*	10	0
CCn1c(=C2C(=O)NC(=O)NC2=O)c2cccc3cccc1c32	-1	15	61*	-1
CCC(=O)Nc1nnc(CCSCCc2nnc(NC(=O)CC)s2)s1	1	-4	13	0
COc1cccc2sc(=NC(=O)c3ccccc3NS(=O)(=O)c3ccc(C)cc3)n(C)c12	0	2	11	0
CC(C)(C)c1ccc(C(=O)On2c(-c3ccc(C(C)(C)C)cc3)nc3ccccc3c2=O)cc1	-1	38*	-4	-1
CC(C)OC(=O)c1sc2nc(-c3ccccc3)ccc2c1N	4	84*	-2	0
CCOc1ccc(C(=O)NC(=S)Nc2ccc(NC(=O)CC)cc2)cc1	-2	-9	-3	0
COc1cc(CNc2ccc3ncc(-c4cccc(N(C)C)c4)n3n2)cc(OC)c1OC	0	50*	19	-1
COc1ccc(CN2CCN(Cc3ccc(C(F)(F)F)cc3)CC2)cc1OC	-2	14	24	0
O=C(NCc1cccnc1)/C(=C/c1ccc(-c2cccc(Cl)c2)o1)S(=O)(=O)c1ccccc1	0	53*	6	0
c1cncc(CNc2nc(Nc3ccc(N4CCOCC4)cc3)nc3c2ncn3-c2ccsc2)c1	2	57*	2	0
Clc1ccc(-c2cn3ccccc3n2)cc1	-8	-11	-3	0
CCOC(=O)c1ccccc1Nc1cn(C(C)=O)c2ccccc12	0	52*	14	0
CCOc1ccc(-c2cc(C(=O)N/N=C/c3ccc(F)cc3)[nH]n2)cc1	-1	41*	-6	0
CCOC(=O)c1ccc(NC(=O)CC2S/C(=N/N=C3\CSC(=O)N3)NC2=O)cc1 (stereo unspecified)	-1	6	25	-2
SMILES	GPR151 activ	TEAD-YAP block	MITF inh	FBW7 activator
COc1cc2nc(Nc3nc4ccccc4n3C)nc(NCc3cccc(C(F)(F)F)c3)c2cc1OC	2	39*	4	0
COc1ccc2occ(C(=O)COc3ccc(Br)cc3C#N)c2c1	0	57*	-4	1
CC(=O)Nc1ccc(Nc2nc(Nc3nccc4ccccc34)nc3c2ncn3C(C)C)cc1	1	45*	5	0
NCC(O)c1ccc(O)c(O)c1 (stereo unspecified)	0	8	77*!	0
COc1ccc(S(=O)(=O)N2CCCOC2CNC(=O)C(=O)NC(C)C)cc1 (stereo unspecified)	0	-4	24	0
O=C(Nc1cnn(C23CC4CC(CC(C4)C2)C3)c1)c1cnn2cc(Br)cnc12	-1	3	37	0
CCOC(=O)c1c(NC(N)=S)sc2c1CCCC2	-1	6	20	0
O=C(NCc1cccc(C(F)(F)F)c1)c1cccc(Nc2ccc(N3CCOCC3)cc2)n1	4	62*	16	0
COc1ccc(-c2nc(C(N)=O)c3[nH]c(=O)n(-c4cccc(Cl)c4)c3n2)cc1O	1	63*	7	0
Cn1c(=O)c2c(ncn2CC(=O)N/N=C/c2ccccc2F)n(C)c1=O	0	2	-1	0
CC(C)Nc1nc(NC(C)C)nc(N(C#N)COCCCl)n1	-1	-11	10	0
O=C(c1cc(-c2ccncc2)nc2ccccc12)N1CCN(c2ccccn2)CC1	1	58*	-16	0
CCC(C)(C)NS(=O)(=O)c1ccc(CCN2C(=O)c3cccnc3C2=O)cc1	0	-6	2	0
